As a reminder, the inhibition is the relative decrease from the control value, in per cent.

A number with no mark means an inactive call. Some of the results follow. The source made the active and inactive calls. Unless noted, no stated cut-off is given here; in the data, active means inhibition above about 25%; inactive means the rest.

Test [1] has as its target Nuclear receptor coactivator 3 (Homo sapiens) (UniProt Q9Y6Q9). The test can be described thus: SRC3 coactivator transcriptional activity inhibitors, confirmation, cell-based, luminescence, quadruplicate (AID 588792;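 active means mean inhibition over 43.08%, the solvent-only control mean plus 3 SD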;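 further: 0% = DMSO treated cells and 100% = gossypol at 36 µM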). The conditions noted are these: HEK293 GAL4-SRC3 luciferase reporter, at 3.6 µM, active compounds read high.
For test [2], the system named is transactivating tegument protein VP16 (Human herpesvirus 1), Gal4-VP16 luciferase reporter. Briefly: VP16 transactivation inhibitors, counter-screen for SRC3 inhibitor project, cell-based, luminescence, high throughput (AID 588794; in the data active means inhibition above about 30%). The conditions noted are these: mammalian cells, VP16-driven luciferase reporter luminescence; at 3.6 µM; active compounds read high. For orientation: Counterscreens check selectivity or assay interference.

Test [3] deals with Nuclear receptor coactivator 1 (Homo sapiens) (UniProt Q15788). Briefly: SRC1 coactivator transcriptional activity inhibitors, confirmation, cell-based, luminescence, quadruplicate (AID 588820;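 active means mean inhibition above 46.68%, the untreated control wells mean plus 3 SD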;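 further: 0% = DMSO wells and 100% = gossypol 36 µM treated wells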). Particulars: HEK293 GAL4-SRC1 luciferase reporter, at 3.6 µM, active compounds read high. For orientation: Reporter assays use an easily measured gene product as a stand-in for the process of interest.

A short description of test [4]: VP16 transactivation inhibitors, counter-screen for SRC1 inhibitor project, cell-based, luminescence, high throughput (AID 588824). The conditions noted are these: cell-based VP16 transactivation luciferase luminescence; at 3.6 µM; active compounds read high.
Test [5] has as its target Photoreceptor-specific nuclear receptor (Homo sapiens) (UniProt Q9Y5X4). Briefly: NR2E3 agonist confirmation in cells, cell-based, luminescence, CHO-S two-hybrid (AID 624378;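 active means average inhibition above a cutoff equal to the mean inhibition of all tested compounds plus one SD, cut at about 70% in these data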;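 further: 0% = DMSO in NR2E3 cells and 100% = DMSO in cells lacking NR2E3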). The conditions noted are these: CHO-S mammalian two-hybrid NR2E3-NCOR, luciferase luminescence; at 3.98 µM; active compounds read high.
Test [6] in a line: GAL4-VP16 reporter modulators, confirmation, counter-screen for NR2E3 agonist project, cell-based, luminescence, CHO-S, high throughput (AID 624379;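 active means mean inhibition above a cutoff equal to the average over all tested compounds plus one standard deviation, cut at about 70% in these data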;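 further: 0% = DMSO with VP16-transfected cells and 100% = DMSO with cells lacking VP16; higher means less reporter light so more repression of VP16 activity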). Particulars: CHO-S GAL4-VP16 luciferase reporter, at 3.98 µM, active compounds read high.
Test [7] in a line: StAR promoter reporter inhibitors, counter-screen for LRH-1 inverse agonist project, cell-based, luminescence, high throughput (AID 651611; in the data active means inhibition above about 28%). Particulars: StAR promoter luciferase reporter counterscreen, at 3.6 µM, active compounds read high.
Test [8] addresses Nuclear receptor subfamily 5 group A member 2 (Homo sapiens) (UniProt O00482). The test can be described thus: LRH-1 (NR5A2) inverse agonists, retest, confirmation, cell-based, luminescence (AID 651613; in the data active means inhibition above about 42%;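 further: HEK293T cells co-transfected with LRH-1 and StAR promoter luciferase reporter; 0% = vehicle wells and 100% = parental cells lacking receptor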). The conditions noted are these: cell-based LRH-1 luciferase reporter, inverse agonism; at 3.6 µM; active compounds read high.
Test [9] has as its target Steroidogenic factor 1 (Homo sapiens) (UniProt Q13285). The test can be described thus: SF1 (NR5A1) inverse agonists, counter-screen for LRH-1 inverse agonist project, cell-based, luminescence, high throughput (AID 651614; in the data active means inhibition above about 44%;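 further: cells cotransfected with StAR promoter reporter and SF1 expression vector; 0% = vehicle on cells with receptor and 100% = vehicle on cells lacking receptor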). The conditions noted are these: cell-based SF1 luciferase reporter, at 3.6 µM, active compounds read high.
Test [10] in a line: VP16 transactivation reporter inhibitors, counter-screen for LRH-1 inverse agonist project, cell-based, luminescence, high throughput (AID 651615; in the data active means inhibition above about 33%). Particulars: Gal4-VP16 luciferase reporter cells, at 3.6 µM, active compounds read high.
In test [11] the test system is transactivating tegument protein VP16 (Human herpesvirus 1). The test can be described thus: VP16 transactivation reporter inhibitors, counter-screen for SRC2 inhibitor project, cell-based, luminescence, single concentration (AID 652007; in the data active means inhibition above about 36%). Particulars: cell-based VP16 transactivation luciferase reporter, at 8.9 µM, active compounds read high.
For test [12], the target named is Nuclear receptor coactivator 2 (Homo sapiens) (UniProt Q15596). The test can be described thus: SRC2 coactivator transcriptional activity inhibitors, confirmation, cell-based, luminescence, HEK293, triplicate (AID 652008;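 active means mean inhibition above 46.5%, the solvent-only control mean plus 3 SD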;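 further: 0% = DMSO-treated cells and 100% = Gossypol at 36 µM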). Particulars: HEK293 GAL4-SRC2 luciferase reporter, at 8.9 µM, active compounds read high.
Test [13] can be described thus: Gal4-VP16 luciferase reporter inhibitors, counter-screen for COUP-TFII antagonist project, cell-based, luminescence, HEK293 (AID 687007; in the data active means inhibition above about 13%). Particulars: at 8.5 µM, active compounds read high.
Test [14] deals with COUP transcription factor 2 (Homo sapiens) (UniProt P24468). Briefly: NR2F2 transcriptional activity inhibitors, confirmation, cell-based, luciferase reporter, HEK293, triplicate (AID 687008;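 active means mean inhibition over three repeats above a set limit taken from the earlier primary screen, cut at about 38% in these data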;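 further: 100% = cells given the luciferase reporter alone without the COUP-TF2 vector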). Particulars: HEK293 NGFI-A luciferase reporter, luminescence; at 8.5 µM; active compounds read high.
Sequence of COUP transcription factor 2 (Homo sapiens) (P24468 whole entry, looked up): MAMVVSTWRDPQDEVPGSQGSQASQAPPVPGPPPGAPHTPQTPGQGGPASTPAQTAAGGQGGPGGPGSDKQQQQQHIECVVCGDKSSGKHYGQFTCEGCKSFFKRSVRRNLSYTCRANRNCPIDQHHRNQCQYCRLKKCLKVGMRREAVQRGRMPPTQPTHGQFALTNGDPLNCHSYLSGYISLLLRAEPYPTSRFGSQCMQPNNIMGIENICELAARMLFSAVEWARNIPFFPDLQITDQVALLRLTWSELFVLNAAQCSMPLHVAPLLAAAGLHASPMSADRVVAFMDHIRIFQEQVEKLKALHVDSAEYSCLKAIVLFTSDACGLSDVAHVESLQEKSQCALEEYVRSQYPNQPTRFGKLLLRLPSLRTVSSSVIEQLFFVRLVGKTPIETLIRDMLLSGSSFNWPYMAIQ

Sequence of Nuclear receptor subfamily 5 group A member 2 (Homo sapiens) (O00482 whole entry, looked up): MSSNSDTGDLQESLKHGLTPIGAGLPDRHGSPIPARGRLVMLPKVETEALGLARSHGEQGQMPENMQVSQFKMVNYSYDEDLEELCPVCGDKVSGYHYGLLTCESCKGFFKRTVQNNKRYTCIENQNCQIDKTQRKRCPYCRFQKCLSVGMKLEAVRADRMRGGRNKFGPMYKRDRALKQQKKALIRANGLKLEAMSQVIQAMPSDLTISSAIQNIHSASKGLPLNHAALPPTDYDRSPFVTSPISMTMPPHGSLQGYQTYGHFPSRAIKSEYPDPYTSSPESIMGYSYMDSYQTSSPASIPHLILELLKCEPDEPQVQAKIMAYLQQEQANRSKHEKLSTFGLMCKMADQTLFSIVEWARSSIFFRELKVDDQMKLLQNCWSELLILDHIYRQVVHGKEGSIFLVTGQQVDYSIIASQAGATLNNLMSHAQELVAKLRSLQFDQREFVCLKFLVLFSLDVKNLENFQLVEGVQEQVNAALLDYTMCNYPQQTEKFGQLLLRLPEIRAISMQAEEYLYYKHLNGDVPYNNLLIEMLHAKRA
Sequence of Nuclear receptor coactivator 2 (Homo sapiens) (Q15596 whole entry, looked up, the tested form may be a part): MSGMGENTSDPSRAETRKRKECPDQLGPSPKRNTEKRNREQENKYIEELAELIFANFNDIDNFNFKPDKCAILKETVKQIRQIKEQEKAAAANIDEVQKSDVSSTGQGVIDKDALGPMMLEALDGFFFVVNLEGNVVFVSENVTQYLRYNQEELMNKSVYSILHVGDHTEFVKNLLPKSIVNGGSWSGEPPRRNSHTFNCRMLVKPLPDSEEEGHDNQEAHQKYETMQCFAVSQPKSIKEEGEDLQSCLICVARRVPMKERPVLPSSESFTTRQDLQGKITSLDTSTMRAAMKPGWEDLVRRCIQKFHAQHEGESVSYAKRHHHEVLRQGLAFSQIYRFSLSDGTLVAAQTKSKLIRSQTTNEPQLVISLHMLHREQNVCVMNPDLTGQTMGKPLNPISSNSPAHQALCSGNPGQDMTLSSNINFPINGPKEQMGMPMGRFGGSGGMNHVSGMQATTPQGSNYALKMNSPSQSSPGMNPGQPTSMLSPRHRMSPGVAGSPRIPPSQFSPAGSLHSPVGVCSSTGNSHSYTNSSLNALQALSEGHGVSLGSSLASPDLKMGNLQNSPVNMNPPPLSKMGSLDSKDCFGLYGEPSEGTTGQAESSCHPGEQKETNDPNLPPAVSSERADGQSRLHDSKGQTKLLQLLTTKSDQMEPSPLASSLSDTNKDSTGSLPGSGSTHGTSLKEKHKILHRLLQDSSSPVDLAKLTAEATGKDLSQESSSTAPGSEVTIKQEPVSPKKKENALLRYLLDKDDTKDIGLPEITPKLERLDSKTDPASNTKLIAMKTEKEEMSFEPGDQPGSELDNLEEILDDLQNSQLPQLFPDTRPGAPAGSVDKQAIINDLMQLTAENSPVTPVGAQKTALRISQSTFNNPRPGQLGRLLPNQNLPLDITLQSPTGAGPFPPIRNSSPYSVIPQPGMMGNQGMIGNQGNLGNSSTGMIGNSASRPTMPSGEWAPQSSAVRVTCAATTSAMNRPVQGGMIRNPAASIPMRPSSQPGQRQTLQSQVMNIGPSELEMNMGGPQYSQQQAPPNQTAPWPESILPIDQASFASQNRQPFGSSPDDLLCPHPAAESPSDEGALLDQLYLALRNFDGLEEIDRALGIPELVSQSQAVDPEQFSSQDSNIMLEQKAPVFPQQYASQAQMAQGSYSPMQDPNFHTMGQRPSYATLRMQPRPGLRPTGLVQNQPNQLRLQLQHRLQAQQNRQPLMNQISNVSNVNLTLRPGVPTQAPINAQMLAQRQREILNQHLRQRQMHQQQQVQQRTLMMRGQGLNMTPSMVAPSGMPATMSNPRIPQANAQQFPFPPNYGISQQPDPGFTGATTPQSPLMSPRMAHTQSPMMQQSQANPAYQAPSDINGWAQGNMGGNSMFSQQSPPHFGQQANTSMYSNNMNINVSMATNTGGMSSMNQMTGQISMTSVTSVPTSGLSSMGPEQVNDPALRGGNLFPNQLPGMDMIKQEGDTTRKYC
Sequence of Nuclear receptor coactivator 3 (Homo sapiens) (Q9Y6Q9 whole entry, looked up, the tested form may be a part): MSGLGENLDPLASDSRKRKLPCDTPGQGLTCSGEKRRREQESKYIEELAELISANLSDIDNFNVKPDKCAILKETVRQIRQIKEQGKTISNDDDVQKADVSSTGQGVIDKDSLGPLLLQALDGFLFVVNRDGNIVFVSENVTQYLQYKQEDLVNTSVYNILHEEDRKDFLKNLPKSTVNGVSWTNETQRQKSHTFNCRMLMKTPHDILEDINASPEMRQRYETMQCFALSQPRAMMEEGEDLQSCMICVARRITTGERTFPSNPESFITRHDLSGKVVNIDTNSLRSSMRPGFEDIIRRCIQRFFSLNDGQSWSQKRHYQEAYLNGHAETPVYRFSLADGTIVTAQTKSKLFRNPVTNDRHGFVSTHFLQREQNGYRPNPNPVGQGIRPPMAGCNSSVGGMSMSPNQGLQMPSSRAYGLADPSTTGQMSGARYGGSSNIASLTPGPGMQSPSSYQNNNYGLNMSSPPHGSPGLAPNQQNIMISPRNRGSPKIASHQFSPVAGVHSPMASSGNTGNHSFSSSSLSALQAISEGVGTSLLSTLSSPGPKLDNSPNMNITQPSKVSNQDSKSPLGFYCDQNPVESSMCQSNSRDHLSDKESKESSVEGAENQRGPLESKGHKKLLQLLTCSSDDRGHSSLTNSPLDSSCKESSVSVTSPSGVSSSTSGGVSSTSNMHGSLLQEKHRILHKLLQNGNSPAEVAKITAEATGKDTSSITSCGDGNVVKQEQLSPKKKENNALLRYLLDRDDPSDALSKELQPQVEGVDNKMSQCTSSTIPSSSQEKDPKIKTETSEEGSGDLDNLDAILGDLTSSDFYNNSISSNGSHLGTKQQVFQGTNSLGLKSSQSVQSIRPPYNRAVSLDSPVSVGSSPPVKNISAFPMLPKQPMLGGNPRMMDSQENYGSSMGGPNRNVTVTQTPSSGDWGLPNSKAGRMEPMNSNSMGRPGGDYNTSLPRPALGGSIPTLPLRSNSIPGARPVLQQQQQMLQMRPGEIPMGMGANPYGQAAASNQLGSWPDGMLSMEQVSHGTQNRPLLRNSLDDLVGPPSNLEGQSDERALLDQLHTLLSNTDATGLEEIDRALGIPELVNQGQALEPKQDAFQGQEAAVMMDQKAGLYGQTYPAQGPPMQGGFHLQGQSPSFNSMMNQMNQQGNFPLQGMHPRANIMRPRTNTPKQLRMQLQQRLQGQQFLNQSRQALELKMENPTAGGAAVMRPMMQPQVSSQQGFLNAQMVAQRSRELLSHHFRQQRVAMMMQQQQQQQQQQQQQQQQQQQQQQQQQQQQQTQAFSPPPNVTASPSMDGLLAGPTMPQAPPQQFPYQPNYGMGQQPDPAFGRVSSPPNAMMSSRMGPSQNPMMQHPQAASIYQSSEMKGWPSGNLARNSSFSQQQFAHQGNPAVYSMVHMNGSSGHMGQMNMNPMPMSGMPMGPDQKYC
Sequence of Photoreceptor-specific nuclear receptor (Homo sapiens) (Q9Y5X4 whole entry, looked up, the tested form may be a part): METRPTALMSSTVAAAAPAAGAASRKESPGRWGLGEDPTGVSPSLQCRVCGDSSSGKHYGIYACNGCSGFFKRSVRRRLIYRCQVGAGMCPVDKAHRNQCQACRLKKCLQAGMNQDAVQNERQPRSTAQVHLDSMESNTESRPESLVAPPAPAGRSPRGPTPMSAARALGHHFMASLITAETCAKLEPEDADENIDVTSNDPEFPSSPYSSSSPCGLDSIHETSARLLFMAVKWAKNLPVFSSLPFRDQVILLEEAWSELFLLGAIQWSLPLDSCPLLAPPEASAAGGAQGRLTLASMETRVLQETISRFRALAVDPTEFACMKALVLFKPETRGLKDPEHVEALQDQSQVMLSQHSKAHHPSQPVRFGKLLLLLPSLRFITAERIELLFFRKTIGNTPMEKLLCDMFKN
Sequence of Steroidogenic factor 1 (Homo sapiens) (Q13285 whole entry, looked up, the tested form may be a part): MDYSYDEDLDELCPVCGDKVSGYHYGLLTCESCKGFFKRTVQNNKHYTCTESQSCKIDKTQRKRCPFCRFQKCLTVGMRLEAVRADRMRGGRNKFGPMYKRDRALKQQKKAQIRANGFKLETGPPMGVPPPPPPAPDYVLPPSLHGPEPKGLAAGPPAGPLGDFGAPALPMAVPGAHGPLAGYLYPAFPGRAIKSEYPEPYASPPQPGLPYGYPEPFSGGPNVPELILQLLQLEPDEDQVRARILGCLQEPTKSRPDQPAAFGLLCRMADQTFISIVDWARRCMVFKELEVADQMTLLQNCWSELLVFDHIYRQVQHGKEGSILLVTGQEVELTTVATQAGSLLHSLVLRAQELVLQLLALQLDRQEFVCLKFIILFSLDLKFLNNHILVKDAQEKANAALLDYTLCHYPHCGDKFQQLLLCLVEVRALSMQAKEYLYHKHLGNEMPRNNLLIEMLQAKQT

As to `C=CCn1c(C)cc(C2=NNC(=NCC)SC2)c1C`, the inhibition in test [1] is 87% (active); in test [2], 85.3% (active); in test [3] it was 74.7% (active); in test [4] it was 81% (active); in [5], 77.4% (active); in test [6], 73% (active). In addition, the inhibition in test [7] was 82.1% (active); in test [8], 75.7% (active); in test [9], 79.8% (active); in [10] it was 75.6% (active); in test [11] it was 81.8% (active); in test [12], 93% (active). For the same molecule, the inhibition is 82% (active) in test [13] and 105% (active) in [14].
For `CCc1nc(N)nc(N)c1-c1ccc(N(C)Cc2ccccc2)c([N+](=O)[O-])c1`, the inhibition in test [1] was 63.5% (active); in [2], 54.7% (active); in test [3], 69.4% (active); in test [4] it was 60.4% (active); in test [7] it was 71.8% (active); in test [8], 69.6% (active). Further, the results for the inhibition in test [9] and in test [10] were 65.9% (active) and 64.1% (active), respectively.
With `Cc1[nH]c(=O)c(C(=O)/C=C/c2ccccc2)c2c1CCCC2`, the inhibition in test [1] was 66.8% (active); in test [2], 56.1% (active); in test [3], 70.5% (active); in test [4], 57.9% (active); in [5], 24.6%; in test [6], 48%. Moreover, the inhibition in test [7] was 54.4% (active); in test [8], 71.7% (active); in test [9] it was 68.2% (active); in test [10], 74.8% (active); in test [11] it was 50.1% (active); in [12], 63.9% (active).
`O=C(N/N=C/c1sc(N2CCOCC2)nc1-c1ccccc1)c1cccc(S(=O)(=O)N2CCOCC2)c1`: the inhibition in [1] was 38.1%; in test [2], 46.1% (active); in test [3], 43.6%; in [4], 61.9% (active); in test [7] it was 69.9% (active); in test [8], 100% (active). Also, the inhibition was 85.7% (active) in test [9] and 87.4% (active) in [10].
Consider `COc1ccc(NC(=O)c2sc(=O)n(Cc3ccc(F)c(Cl)c3)c2C)cc1OC`, for which the inhibition is 24.2% in test [1]; 61.6% (active) in test [2]; 18.5% in test [3]; 53.8% (active) in [4]; 54.3% (active) in test [7]; 66.2% (active) in test [8]. In addition, the inhibition in [9] is 70.5% (active); in [10], 72.5% (active).
Turning to `O=C(/C=C/c1cccs1)NC(=S)NNC(=O)c1ccccc1O`, the inhibition in test [1] is 76% (active); in [2], 77.6% (active); in test [3], 57% (active); in test [4], 78.7% (active); in test [7], 76.8% (active); in test [8], 106% (active). Moreover, the results for the inhibition in test [9] and in [10] were 91.8% (active) and 86% (active), respectively.
Regarding `CN(C)c1ccc(CNC(=O)CCNS(=O)(=O)c2cc(Br)cnc2N)cc1`, the inhibition in [1] was 31.5%; in [2], 19.3%; in test [3], 8.5%; in test [4] it was 20.7%.
As for `Cc1cc(OCc2nc(N)nc(N)c2-c2ccc(Cl)c(Cl)c2)ccc1[N+](=O)[O-]`, the inhibition in [1] was 52.2% (active); in test [2], 30.6% (active); in [3], 71.3% (active); in test [4] it was 30.1% (active); in [7], 70.7% (active); in test [8] it was 69.5% (active). Further, the inhibition in test [9] was 63.5% (active); in [10], 42% (active).
In the case of `COc1ccc(Nc2ncnc3ccc(Br)cc23)c(OC)c1`, the inhibition is 67.1% (active) in test [1]; 9.75% in test [2]; 68.4% (active) in test [3]; 8.18% in [4]; 85.3% (active) in test [5]; 75.5% (active) in test [6]. The inhibition in test [7] is 86% (active); in test [8] it was 47.3% (active); in [9] it was 79.2% (active); in test [10] it was 30.8% (active); in test [11], 32.4%; in test [12] it was 93.8% (active). Also, the inhibition in test [13] is 7.13%; in test [14] it was 11.9%.
On to `OC[C@H]1O[C@@H](n2cnc3c(NCc4ccco4)ncnc32)[C@H](O)[C@@H]1O`, for which the inhibition is 58% (active) in [1]; 44.6% (active) in test [2]; 42.5% in test [3]; 51.8% (active) in [4]; 55.1% (active) in test [7]; 52.9% (active) in test [8]. The inhibition in test [9] is 51.4% (active); in [10] it was 61.4% (active).
With `CCN1/C(=C/c2ccc3cc(C)ccc3[n+]2CC)Sc2ccccc21`, the inhibition is 57% (active) in test [1]; 78.5% (active) in test [2]; 45% in [3]; 80.2% (active) in [4]; 72.2% (active) in [7]; 105% (active) in test [8]. In addition, the inhibition in test [9] was 92.3% (active); in test [10] it was 82.7% (active).
Turning to `COc1cccc(/C=N/Nc2ncnc3scc(-c4ccccc4)c23)c1O`, the inhibition in test [1] is 83.3% (active); in test [2], 70.3% (active); in test [3] it was 76.8% (active); in test [4], 65.2% (active); in [7], 89.1% (active); in test [8], 103% (active). Moreover, the figures for the inhibition in test [9] and in test [10] were 89.4% (active) and 65.1% (active), respectively.
On to `Cc1ccc(NCCN(C)C)c2c(=O)c3cc(O)ccc3sc12`, for which the inhibition in test [1] is 40.4%; in test [2] it was 41.6% (active); in test [3], 46.6%; in test [4], 29.6% (active); in test [7] it was 41.3% (active); in test [8], 67.3% (active). The inhibition in [9] was 54.6% (active); in test [10] it was 55.7% (active).
Take `COc1cc(C2c3cc4c(cc3C(OC3OC5COC(c6cccs6)OC5C(O)C3O)C3COC(=O)C23)OCO4)cc(OC)c1O` (stereo not given): the inhibition was 72.2% (active) in test [1]; -8.11% in [2]; 26% in test [3]; -26.7% in test [4]; 73.9% (active) in test [7]; 82.6% (active) in test [8]. For the same molecule, the inhibition in test [9] was 54.5% (active); in test [10], -36.1%.
On to `COC(=O)C12OCC34C(CC5C(C)=C(O)C(=O)CC5(C)C3C(O)C1O)OC(=O)C(OC(=O)C=C(C)C)C24` (stereo not given), for which the inhibition in test [1] was 97.3% (active); in [2], 96.7% (active); in test [3] it was 95.2% (active); in [4], 96.3% (active); in test [7], 96.9% (active); in [8], 110% (active). The results for the inhibition in test [9] and in test [10] were 98.5% (active) and 97.6% (active), respectively.
`N=c1c2c(n(Cc3cccc(Cl)c3)c3c1CCC3)CCCC2`: the inhibition was 42.1% in test [1]; 65.2% (active) in test [2]; 40.5% in test [3]; 73.9% (active) in test [4]; 53.3% (active) in test [7]; 108% (active) in test [8]. For the same molecule, the values for the inhibition in test [9] and in [10] were 83.8% (active) and 85.4% (active), respectively.
